Experimental data from PMC5540273 (PLoS ONE, 2017).
Read-outs that look alike come from different tables or passages of the source.

What was measured:
GRK2 = tested on: T1, GRK2; settings: concentration: 1 μM, replicates: in singlicate; n = 1
T1 construct: gene ADRBK1

GRK3 = tested on: T2, GRK3; settings: concentration: 1 μM, replicates: in singlicate; n = 1
T2 construct: gene ADRBK2

GRK4 = settings: concentration: 1 μM, replicates: in singlicate; n = 1
GRK7 = settings: concentration: 1 μM, replicates: in singlicate; n = 1
GSK3A = settings: concentration: 1 μM, replicates: in singlicate; n = 1
GSK3B = settings: n = 1
HASPIN = tested on: T3, HASPIN; settings: concentration: 1 μM, replicates: in singlicate; n = 1
T3 construct: gene GSG2

HCK = settings: concentration: 1 μM, replicates: in singlicate; n = 1
HIPK1 = settings: concentration: 1 μM, replicates: in singlicate; n = 1
HIPK2 = settings: concentration: 1 μM, replicates: in singlicate; n = 1
[1] = concentration: 1 μM, replicates: in singlicate
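Further: KINOMEscan kinase panel screen.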

Row | SMILES | %Inh (GRK2) [%] | %Inh (GRK3) [%] | %Inh (GRK4) [%] | %Inh (GRK7) [%] | %Inh (GSK3A) [%] | %Inh (GSK3B; [1]) [%] | %Inh (HASPIN) [%] | %Inh (HCK) [%] | %Inh (HIPK1) [%] | %Inh (HIPK2) [%] | %Inh (GSK3B; 1 µM) [%]
1 | CCc1ccc(-c2ccc3c(c2)-c2nn(C)cc2S(=O)(=O)N3C)cc1 | 0 | 0 | 0 | 0 | 30 | 0 | 23 | 2 | 0 | 0 | 
2 | COc1cccc(C2=C(Nc3cccc(C(=O)O)c3)C(=O)NC2=O)c1 [SB-390770] | 0 | 22 | 0 | 0 | 51 |  | 10 | 0 | 0 | 0 | 31
3 | Cl.c1ccc(Cn2cnc3cc(Nc4ncnc5ccccc45)ccc32)cc1 [GW272142] | 0 | 50 | 0 | 0 | 0 | 1 | 0 | 0 | 0 | 0 | 
4 | CCS(=O)(=O)c1ccc(OC)c(Nc2ncc(-c3ccc(F)cc3)o2)c1.Cl [GW591947] | 0 | 0 | 0 | 0 | 8 | 0 | 0 | 0 | 33 | 0 | 
5 | CC(C)(C)c1ccc(C(=O)Nc2cn3cc(-c4ccccc4)ccc3n2)cc1 | 0 | 0 | 26 | 0 | 12 | 30 | 0 | 13 | 43 | 52 | 
6 | COc1cccc(C2=C(N(C)c3ccccc3)C(=O)NC2=O)c1 [SB-334865] | 0 | 5 | 0 | 0 | 0 | 24 | 2 | 0 | 0 | 0 | 
7 | OCCCNc1nccc(-c2c(-c3cccc(C(F)(F)F)c3)nn3cc(C(F)(F)F)ccc23)n1 [GW630813] | 0 | 37 | 0 | 0 | 0 | 2 | 21 | 0 | 0 | 0 | 
8 | Cc1cccc(-c2nc(Nc3ccc4c(cnn4C)c3)c3ccccc3n2)n1 [GW876731] | 16 | 5 | 0 | 15 | 18 | 0 | 11 | 0 | 0 | 14 | 
9 | CCC(=O)c1c(-c2ccccc2)c2cc(Cl)ccc2c(=O)n1Cc1ccc(C(=O)O)cc1 | 0 | 0 | 16 | 0 | 3 | 0 | 42 | 0 | 10 | 0 | 
10 | COc1cc(Nc2nccc(N3CCC(NC(=O)C4COc5ccccc5O4)C3)n2)cc(OC)c1OC (stereo not shown) [GSK1379761] | 0 | 38 | 0 | 0 | 0 | 3 | 55 | 0 | 0 | 0 | 
11 | Cc1ccccc1COc1cc(-n2cnc3cc(Cl)ccc32)sc1C(N)=O [GW813349] | 0 | 0 | 2 | 0 | 17 | 14 | 16 | 11 | 30 | 24 | 
12 | Fc1cccc(CSc2nnc(-c3ccc4c(c3)CCO4)o2)c1 | 35 | 10 | 0 | 19 | 64 |  | 20 | 1 | 18 | 30 | 37
13 | CCCC(=O)Nc1n[nH]c2ncc(-c3cccc4ccccc34)cc12 [SB-642057] | 0 | 0 | 0 | 0 | 87 |  | 0 | 1 | 0 | 0 | 33
14 | Cc1nc(N(C)[C@H]2CN(C(=O)CC#N)CC[C@H]2C)c2cc[nH]c2n1 | 0 | 0 | 0 | 0 | 9 | 0 | 0 | 0 | 6 | 0 | 
15 | Cc1nnc(-c2ccc3ncn(-c4ccc(S(C)=O)cc4)c3c2)o1 (stereo not shown) | 0 | 0 | 0 | 0 | 74 | 36 | 0 | 13 | 28 | 10 | 
16 | COC(=O)c1c(-c2ccccc2)c2cc(C)ccc2c(=O)n1Cc1ccccc1 | 0 | 0 | 28 | 0 | 0 | 0 | 0 | 0 | 0 | 0 | 
17 | Nc1nccc2scc(-c3ccc4c(c3)CCN4C(=O)Cc3ccccc3)c12 [GSK2576924] | 4 | 100 | 0 | 0 | 11 | 2 | 0 | 0 | 0 | 0 | 

Row | SMILES | %Inh (GRK2) [%] | %Inh (GRK3) [%] | %Inh (GRK4) [%] | %Inh (GRK7) [%] | %Inh (GSK3A) [%] | %Inh (GSK3B; [1]) [%] | %Inh (HASPIN) [%] | %Inh (HCK) [%] | %Inh (HIPK1) [%] | %Inh (HIPK2) [%] | %Inh (GSK3B; 1 µM) [%]
18 | FC(F)(F)c1ccc(-c2ncn(CCCN3CCOCC3)c2-c2ccncc2)cc1 [SB-217780] | 5 | 0 | 26 | 0 | 0 | 25 | 11 | 8 | 18 | 52 | 
19 | CN1C(=O)C(Nc2cc(Cl)c(O)c(Cl)c2)=C(c2ccc(Cl)cc2)C1=O [SB-404321] | 22 | 28 | 96.7 | 0 | 0 | 0 | 0 | 0 | 0 | 38 | 
20 | CCC(=O)c1c(-c2ccccc2)c2cc(Cl)ccc2c(=O)n1Cc1cc(S(C)(=O)=O)n(CC(N)=O)n1 | 0 | 0 | 0 | 0 | 6 | 0 | 0 | 24 | 29 | 0 | 
21 | Cl.NS(=O)(=O)c1cccc(Nc2cc(-c3ccc(F)cc3)n[nH]2)c1 [GW824645] | 0 | 21 | 0 | 0 | 0 | 6 | 51 | 13 | 36 | 10 | 
22 | COc1ccc(-c2coc3ccc(-c4nnc(SCc5cccc(C#N)c5)o4)cc23)cc1 | 0 | 0 | 0 | 27 | 96.1 | 45 | 0 | 20 | 32 | 24 | 
23 | COc1cc2nccc(Nc3ccc(OCc4ccc(NC(C)=O)cc4)cc3)c2cc1OC.Cl [GW440135] | 0 | 17 | 23 | 4 | 0 | 0 | 18 | 0 | 0 | 0 | 
24 | CCS(=O)c1ccc(-c2coc3ccc(-c4nnc(C)o4)cc23)cc1 (stereo not shown) | 0 | 5 | 21 | 19 | 91.6 | 58 | 17 | 33 | 30 | 43 | 
25 | Cc1cc(Nc2nc(-c3cccc(C)n3)nc3ccccc23)ccn1 [GW872411] | 0 | 0 | 35 | 0 | 0 | 0 | 0 | 7 | 0 | 0 | 
26 | CCn1c(-c2nonc2N)nc2ccccc21 [SB-693162/GW549034] | 0 | 14 | 30 | 25 | 0 | 37 | 0 | 0 | 29 | 45 | 
27 | O=C(NCc1cccs1)c1cc(C(=O)c2c(Cl)cccc2Cl)c[nH]1 [GW823670] | 16 | 25 | 8 | 0 | 0 | 0 | 0 | 25 | 17 | 0 | 
28 | COc1cc2ncn(-c3cc(OCc4ccc(S(C)(=O)=O)cc4)c(C(N)=O)s3)c2cc1OC [GW869979] | 45 | 0 | 1 | 0 | 3 | 0 | 40 | 0 | 0 | 9 | 
29 | COc1ccc(-n2cnc3c(N)ncnc32)cc1 [SKF-97236] | 12 | 0 | 22 | 3 | 6 | 15 | 0 | 0 | 24 | 5 | 
30 | COc1cc2nccc(Nc3cccc(Oc4ccccc4)c3)c2cc1OC.Cl [GW284543] | 28 | 16 | 7 | 0 | 5 | 0 | 11 | 44 | 0 | 25 | 
31 | Nc1ncnc2c1ncn2-c1ccc(Cl)cc1 [AH2635] | 0 | 41 | 0 | 0 | 14 | 0 | 21 | 0 | 0 | 0 | 
32 | COC(=O)c1c(-c2ccccc2)c2cc(Br)ccc2c(=O)n1Cc1ccc(NC(=O)CCC(=O)O)cc1 | 19 | 8 | 0 | 31 | 0 | 15 | 6 | 14 | 26 | 28 | 
33 | O=c1cc(N2CCOCC2)nc2n(Cc3ccc(F)c(Cl)c3)ccn12 [GSK2297099] | 0 | 0 | 0 | 0 | 0 | 8 | 0 | 0 | 7 | 0 | 
34 | CCC(=O)c1c(-c2ccccc2)c2cc(Cl)ccc2c(=O)n1Cc1cc(S(C)(=O)=O)n(CC(F)F)n1 | 0 | 0 | 4 | 0 | 0 | 0 | 26 | 0 | 25 | 0 | 
